This is an account of results in the supplement of paper PMC6555819.

In this test the test system is VDR:RXRa (NR concentration 270 nM, RXRa partner concentration 90 nM). The experiment in a line: PBM binding z-score (relative to random genomic background probes); higher = stronger binding; sequences stand for … in GC…GCGATTGACAGCGTAGAATGAAGG
How it is done:
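Protein-binding microarray (Agilent 4x180K custom design, double-stranded 60-nt probes: 5' GC cap, 34-nt variable region, 24-nt constant primer region; full probe sequence given). Purified or IVT nuclear receptor:RXRα heterodimers (3:1 NR:RXRα, mostly 270:90 nM) or homodimers were incubated for 1 h in PBS with 2% milk and no ligand, then detected with Alexa488 antibodies. Fluorescence from o1-orientation probes (~5 replicates averaged) was converted to z-scores against 500 random hg19 background probes. Variable regions are seed direct-repeat (DR0–DR5) sites, all their single-nucleotide variants and half-site ablations.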
CTTCGGAGGACAACAGGAGGTCAGAGCTGCCAGA gave a PBM binding z-score of 2.12.
The figure for GGAACGAGAGCATTCGAGTTGATAGCATGGCGAT is -0.115; for CGTCAAAGATCAACTAAGGTAACGTAAAGCACGC it is 0.78; for ATTGAAAGGTCGACGAGGTGAGTATACACCGTTT it is 5.31.
The figure for GATACAGGGTCAGCTAGAGGCCCGAGTATGGAAA is 2.11.
Sequence AGAATGAGGTTATAAAGATCAGGGAATTGCGGTC gave a PBM binding z-score of 1.27.
Next, TCTTGTAGATCAAGGGTTAAGAAAGCCGAAGCCT: 0.604.
Next, CCAGACAGATGAGAAGGTAACTCAGCCTCGATTA: 0.0435.
The figure for TCTATTAGATGAAGGGCAACCGACGAGTCCGTTT is 1.02; for ATCGAAAGGTCGTGAGGTGAGTAGACAGAAAGGC it is 3.35.
In turn, ATATGTAGTTTACATCCGGGTCATTCAGGCTATG registered a PBM binding z-score of 3.49.
Next, TCATATAGGTAAATGTGAAAGTCGAACGATATGA: 0.491; GGAACAAGGGCAAGTTGATAGCAGAGTTTGATGG: 0.829; ATCTCTAGGTAAAAGTTCAGTCAATCCCGAGGAT: 1.45.
Next, TTACCAAGGTGAAAGGACGTTGATGCACGCCTTG: 0.0674; CCTAGTTGGTCAGGAGGTCACACGCCGGATATGA: 3.93.
The figure for ACTAGCAGGCCAAGGGTCACTTAAGATTAGTCCG is 2.88; for CGTCCAAGGTCATAGGAGGTCAGTGAGGACAGAT it is 7.07; for TCATATAGGTGAATGCTAGGTGAAAGTCCGATCT it is 0.699.
Sequence TCTTGTAGATCAAGCAGGCTAAGAAAGCCTGAGT returned a PBM binding z-score of -0.214.
The figure for GCTTACGGATCAAAGGTTATAGCATGAATAGAAT is 1.52; for AGAACGAGGGCAATAAGTTGATAGCACGGGTGGC it is 3.26.
The figure for TCTTGTAGATCAAGCAGGTTAAGATAGCCTGAGT is 0.573; for AGAACGAGGGCAATGAGTTGATGGCACGGGTGGC it is 4.7; for GCTGCTAGGTCAACAGATGGTCAGCTAAAGCTCG it is 1.11.
Next, CCGACTGGGGCAGAAAGGATACCATACCATCCGG: -0.772.
Consider ACTAGCAGGCCAAGTTTGGGTCGCTCAAACAAAG, for which the PBM binding z-score is -0.328.
In the case of AGTCAAAGTTCATGACGAGGTAACGTAAAGCACG, the PBM binding z-score came out at 4.64.
The figure for TCTCGTAGATCAAGCAGGTTAAGAAAGCCTGAGT is -0.00505; for TAGCCTGGGTCATGGGCCAGTATACCACGCGAAC it is 1.82.
Next, ACAGACAGGTGATGAAGGTAACTCATGCTATCAT: 0.111.
The figure for CGTCCAAGGTCAATGCTAGGTCGGTGAAAGCATT is 4.11; for CGAACTAGGTGATCCAGGACAGTGAATACATTGA it is 0.541.
Turning to AATACAGGGTCACTAGGCCGGAGTAGGTACGAAT, the PBM binding z-score is 4.11.
The figure for ACTAGTTGGTCCGCTGAGGTCACACACAATTCGG is 3.75; for CCTATTAGTTTACCATAAGGGCAACCGAAGCTCG it is 0.484.
The figure for TCTTGTAGATCAGCAGGTTAAGGAAGCTGGCCAA is 0.37.
The figure for TCATATAGGGAATACAGGTGAAAGTCGGCATCTA is 1.11; for AGTATGAGGTTACCAAAGATCAGGGAAACGCTTG it is 1.41.
CCGAGTAGATTATGGGGCATTCAGGCAACGGTGA: the PBM binding z-score is -0.214.
